An excerpt weighted towards active compounds, which were near 5.8% of everything screened.
12-LOX inh: blocks human arachidonate 12S-lipoxygenase. P18054. Potency, µM (titrated, usually from 108 µM), without a hit: top-dose activity change, negative = inhibition, hits mostly inhibitors. AID 1671190. purified 12hLO, xylenol orange hydroperoxide absorbance. actives 1.1% (n = 580,000); also: % is scaled to controls: 0 for no effect and ±100 for the full control effect
Target sequence (P18054 whole entry, looked up): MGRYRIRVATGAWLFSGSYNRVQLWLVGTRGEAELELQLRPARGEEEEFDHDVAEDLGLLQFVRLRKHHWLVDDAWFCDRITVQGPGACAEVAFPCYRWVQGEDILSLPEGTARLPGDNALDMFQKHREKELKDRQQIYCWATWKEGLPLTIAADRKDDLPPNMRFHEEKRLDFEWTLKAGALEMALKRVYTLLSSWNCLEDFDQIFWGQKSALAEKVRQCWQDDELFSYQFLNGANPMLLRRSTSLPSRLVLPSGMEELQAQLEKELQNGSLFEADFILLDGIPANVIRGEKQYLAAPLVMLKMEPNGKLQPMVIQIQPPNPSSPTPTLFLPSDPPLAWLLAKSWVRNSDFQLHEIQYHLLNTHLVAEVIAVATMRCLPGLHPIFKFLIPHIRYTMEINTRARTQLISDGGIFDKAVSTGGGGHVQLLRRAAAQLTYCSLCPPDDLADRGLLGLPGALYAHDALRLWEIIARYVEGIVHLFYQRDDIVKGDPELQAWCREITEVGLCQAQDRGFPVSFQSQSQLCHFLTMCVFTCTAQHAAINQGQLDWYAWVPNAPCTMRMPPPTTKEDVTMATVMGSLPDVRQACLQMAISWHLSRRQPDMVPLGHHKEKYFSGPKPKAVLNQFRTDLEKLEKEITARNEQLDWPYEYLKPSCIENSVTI
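Hydroperoxide product was detected by ferrous iron/xylenol orange as the 573 to 405 nm absorbance ratio. Arachidonic acid at 40 uM (final) was turned over for 30 min at room temperature by 150 nM human 12hLO, pH 7.0 Hepes buffer, after 15 min compound preincubation.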
KB-3-1 cytotox: KB-3-1 parental cell cytotoxicity. actives 1.4% (n = 400,000). KB-3-1 viability, CellTiter-Glo ATP luminescence, 72 h. Potency, µM (doses to about 46.1 µM), most hits filed as cytotoxic; also: % is scaled to controls: 0 for no effect and ±100 for the full control effect; nearly all actives have a fitted effect of over 60% in size
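Viability of parental KB-3-1 cells, measured by CellTiter-Glo luminescence, followed a 72 h incubation at 37 °C with pinned compounds in phenol-red-free DMEM containing 10% FBS.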
KB-V1 cytotox: kills drug-selected multidrug resistant KB-V1 cells. Potency, µM (highest dose often 46.1 µM), actives largely listed as cytotoxic. AID 1347076. actives 3.4% (n = 400,000). KB-V1 MDR cells viability, CellTiter-Glo, 72 h; also: % is scaled to controls: 0 for no effect and ±100 for the full control effect; nearly all actives have a fitted effect of over 60% in size
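qHTS viability screen in drug-selected KB-V1 MDR cells: 72 h compound treatment at 37 degrees C, ATP luminescence end point.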
MCF10A rereplic: DNA re-replication induction in MCF 10a cells | MCF 10A DNA re-replication, Hoechst nuclear intensity, 48 h | Potency, µM (top dose mostly 46.1 µM), for inactives: at the highest dose activity, positive = re-replication, actives largely listed as activators | actives 2.9% (n = 350,000) | AID 624296; also: % of control where 0% means no effect; nearly all actives have a fitted effect of over 50% in size
PINK1 expr mod: PINK1 expression modulation; AID 624263; actives 0.2% (n = 410,000); Potency, µM (top dose mostly 76.6 µM), for the others: at the highest dose activation (PINK1 increase), hits mostly activators; PINK1 immunofluorescence, high-content cytometry, 24 h; active = well fitted activation curve with a large enough effect; inconclusive = small, poorly fitted or top-dose-only effect; cell line not stated here; also: % of control where 0% means no effect; nearly all actives have a fitted effect of over 65% in size
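Compound titrations (5 concentrations, 24 h) on a stable cell line; DMSO and CCCP controls. Endpoint: fixed-cell PINK1 immunofluorescence with mitochondrial, cell and nuclear markers, scanned by microplate cytometer.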
SW480 rerep: inducers of DNA re-replication in SW480 colon cancer cells. SW480 DNA re-replication, Hoechst DNA content imaging, 48 h. Potency, µM (top dose mostly 46.1 µM), without a hit: at the highest dose re-replication activation, hits mostly activators. actives 1.8% (n = 340,000). AID 624297; also: % of control where 0% means no effect; nearly all actives have a fitted effect of over 55% in size
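DNA re-replication was detected as more nuclei of elevated Hoechst intensity after 48 hr exposure to compound (23 nL pinned per well of 250 cells).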
* marks the source's active call; other numbers are inactive results; i = inactive; ? = inconclusive; · = not tested or not shown; [ ] = dose if it differs, or a comment. Unless noted, calls follow the shape of the dose curve; as a rule, active = well fitted curve in the direction sought with a large enough effect; inconclusive = small, poorly fitted or top-dose-only effect, or another doubt; inactive = no such curve, though single readings can be large; an effect the other way counts as inactive or inconclusive. Potency is read from the fitted curve at half-maximal effect.

SMILES	12-LOX inh	KB-3-1 cytotox	KB-V1 cytotox	MCF10A rereplic	PINK1 expr mod	SW480 rerep
Brc1ccc(-c2ccc(/C=N/Nc3nc4ccccc4[nH]3)o2)cc1	-21.7%	i	i	11.6µM*	?	5.8µM*
Cc1cc(/C=C(\C#N)c2nc3ccccc3s2)cc2c1OC(C)C2 (configuration not stated)	-1.7%	·	·	·	·	·
CC(C)n1c(SCC(=O)N2CCOCC2)nc2c1c(=O)n(C)c(=O)n2C	9.9%	·	·	·	·	·
S=C1NC2=C(CCCC2=C2SCCCS2)C(c2ccccc2)N1 (configuration not stated)	14.1µM*	i	i	1.0%	3.4%	3.5%
Cc1nc2sccn2c1-c1csc(NCc2ccccc2)n1	?	?	13µM*	1.0%	·	16.9%
COc1ccc(/C=C/C2=NNC(=O)CC2)cc1	4.4%	1.46µM*	0.411µM*	1.1%	-0.3%	-8.5%
Clc1ccc(CNc2nnnn2-c2ccccc2)c(Cl)c1	18.6%	i	?	-18.9%	6.9%	-2.6%
COc1ccccc1-c1cnc(Nc2cccc(N[S+](C)(=O)[O-])c2)c2c1CCO2	-6.5%[176 µM]	·	·	·	·	·
CC(C)OCc1cc(CN2CCN(c3ccccc3)CC2)c(O)c2ncccc12	?	?	6.51µM*	·	0.7%	·
COc1cc(S(=O)(=O)Nc2ccccc2C)ccc1Cl	?	i	i	1.2%	6.6%	-5.0%
CCOC(=O)/C(C#N)=C/c1cc(C)n(-c2ccccc2)c1C	-26.3%	i	9.2µM*	?	6.7%	-0.4%
CS(=O)(=O)c1cccc(C(=O)Nc2cccc(S(=O)(=O)N3CCCC3)c2)c1	9.0%	i	i	29.8%	-0.1%	-62.7%
Cc1ccc(S(=O)(=O)N2CCN(C(=O)C3COc4ccccc4O3)CC2)cc1C (configuration not stated)	?	i	9.2µM*	11.8%	-4.4%[38.3 µM]	0.9%
CC(NC(=O)CSc1nc2ccccc2o1)c1ccccc1 (configuration not stated)	37.4%	·	·	·	·	·
Cc1cc(NC(=O)CSc2nnc(-c3ccccc3)c(-c3ccccc3)n2)no1	50.8%	7.31µM*	5.17µM*	11.6µM*	2.0%	3.66µM*
O=C(O)c1ccccc1Nc1cc(Cl)c2nonc2c1[N+](=O)[O-]	?	i	i	-0.9%	4.7%	1.2%
O=C(Nc1ccc2oc(-c3ccccc3)nc2c1)c1ccncc1	?	?	8.2µM*	7.3%	2.6%	-1.4%
Cc1cc(C(=O)N2CCCC(C(=O)c3ccc(Cl)cc3C)C2)no1 (configuration not stated)	393.2%	i	?	?	-1.0%	23.1µM*
O=C(c1cc(C2CC2)nc2ccccc12)N1N=C(C(F)F)CC1(O)C(F)F (configuration not stated)	-14.8%	i	?	?	13.8%[38.3 µM]	24.0%
COc1cccc(Oc2nc3c(c(=O)n(Cc4ccccc4F)c(=O)n3C)n2C)c1	-21.7%	i	i	·	1.8%	·
COc1cc(S(=O)(=O)Nc2c(C)cc(C)cc2C)ccc1Cl	-2.9%	i	18.4µM*	8.8%	8.6%[38.3 µM]	3.0%
CC(=O)Nc1ccc(NC(=O)Cn2ccc3cc(Cl)ccc32)cc1	-22.1%	·	·	·	·	·
Cc1cc(N2CCC(NC(=O)c3ccc4[nH]ccc4c3)C2=O)ccc1F (configuration not stated)	4.4%	·	·	·	·	·
CCCn1nc(C(=O)NCC(C2CC2)N(C)C)c2ccccc2c1=O (configuration not stated)	-4.9%	·	·	·	·	·
CCOC(=O)C1=C(C)NC(=O)NC1c1ccc(N2CCC(c3ccccc3)=N2)cc1 (configuration not stated)	-20.0%	i	i	?	-1.6%	23.1µM*
SMILES	12-LOX inh	KB-3-1 cytotox	KB-V1 cytotox	MCF10A rereplic	PINK1 expr mod	SW480 rerep
O=C(NCc1cccs1)c1cc(-c2cccc(C(F)(F)F)c2)c2nncn2n1	-6.1%[6.33 µM]	·	·	·	·	·
c1ccc(N2CCN(Cc3ccnc4ccccc34)CC2)cc1	0.0%	16.4µM*	i	4.8%	-2.2%[38.3 µM]	4.6%
COc1ccccc1C(NC(=O)Cc1ccccc1Cl)c1nccn1C (configuration not stated)	36.4%	·	·	·	·	·
CC(=NNC(=S)Nc1ccccc1)c1ccccn1	?	?	?	·	-1.6%	·
CCNc1c(NC(=O)NCC2CCCO2)c(=O)oc2ccccc12 (configuration not stated)	-23.8%	·	·	·	·	·
COc1ccc(CCNc2oc(COc3ccc(Br)cc3)nc2C#N)cc1OC	371.8%	?	?	?	6.6%	2.7%

Compound activity from PubChem BioAssay.
